Records with an inconclusive call do not appear. Where a call stands in place of a potency, no number is given. The source made the active and inactive calls. The call rests on the fitted dose curve.
What follows are molecules tested against Acetylcholinesterase (Homo sapiens) (UniProt P22303) (assay: Acetylcholinesterase (AChE) small molecule antagonists: colormetric cell-based qHTS assay (AID 1347395; further: nearly all actives have a fitted effect of over 30% in size)). Settings: SH-SY5Y cells AChE activity, colorimetric (Ellman); series mostly up to 115 µM.
Acetylcholinesterase (Homo sapiens), sequence (P22303 whole entry, looked up): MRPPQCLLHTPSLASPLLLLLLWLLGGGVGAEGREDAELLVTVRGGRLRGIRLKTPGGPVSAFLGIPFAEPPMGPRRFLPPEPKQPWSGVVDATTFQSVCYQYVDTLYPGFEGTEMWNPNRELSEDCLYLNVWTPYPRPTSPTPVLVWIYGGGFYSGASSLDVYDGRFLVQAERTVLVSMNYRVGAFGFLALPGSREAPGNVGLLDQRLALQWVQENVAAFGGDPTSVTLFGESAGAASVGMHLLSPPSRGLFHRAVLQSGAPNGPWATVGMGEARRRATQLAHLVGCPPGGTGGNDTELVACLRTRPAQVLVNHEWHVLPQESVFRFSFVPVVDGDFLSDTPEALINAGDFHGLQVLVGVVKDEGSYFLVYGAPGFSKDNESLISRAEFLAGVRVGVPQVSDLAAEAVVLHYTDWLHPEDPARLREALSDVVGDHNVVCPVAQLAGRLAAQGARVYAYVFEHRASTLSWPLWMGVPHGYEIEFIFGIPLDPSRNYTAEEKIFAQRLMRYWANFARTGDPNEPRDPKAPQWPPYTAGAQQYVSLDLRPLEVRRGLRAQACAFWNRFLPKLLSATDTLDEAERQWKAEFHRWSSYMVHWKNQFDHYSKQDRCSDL
Procedure, shortened: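 Cells (SH-SY5Y, 2,000 per well) are seeded and left overnight at 37 C. Compound is added for 30 min, then DTNB and acetylthiocholine for a further 90 min at 37 C before absorbance-based thiocholine detection.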
`CCC(Cl)C(Cl)C(Cl)CC(Cl)C(Cl)C(C)Cl` (configuration not stated) was tested, and the Potency was “inactive”.
With `Nc1nc(CC(=O)O)cs1` the Potency was “inactive”.
In the case of `COc1ccc2cccc(CCNC(C)=O)c2c1`, the Potency is reported as “inactive”.
In the case of `Cc1cccc(Cl)c1`, the Potency is reported as “inactive”.
In the case of `CC(=O)C(C)=O`, the Potency is reported as “inactive”.
For `O=C(/N=N/C(=O)OCc1ccccc1)OCc1ccccc1`, the Potency was “inactive”.
`CCCCCCCCCCCCCCCCOS(=O)(=O)O` was tested, and the Potency was “inactive”.
For `CC1OCCC1=O` (configuration not stated), the Potency was “inactive”.
`OCCc1ccncc1` was tested, and the Potency was “inactive”.
With `O=C1CCCc2c1cc1ccc3cccc4ccc2c1c34` the Potency was “inactive”.
For `CCNc1nc(NC(C)CC)nc(OC)n1` (configuration not stated), the Potency was “inactive”.
`Clc1ccc2n[nH]nc2c1` was tested, and the Potency was “inactive”.
For `CC(C)=CCNc1ncnc2c1ncn2[C@@H]1O[C@H](CO)[C@@H](O)[C@H]1O`, the Potency was “inactive”.
With `CC(=O)c1cnccn1` the Potency was “inactive”.
`Cc1ccc(C(N)=O)cc1N` was tested, and the Potency was “inactive”.
With `NCC(=O)O` the activity, negative = inhibition was 0.505% [at 23.6 µM] (inactive).
With `CC(C)(COC(=O)c1ccccc1)COC(=O)c1ccccc1` the Potency was “inactive”.
In the case of `COc1cc(Cl)ccc1Oc1ccc(Cl)cc1Cl`, the Potency is reported as “inactive”.
With `C[C@]12CC[C@H]3C(=CCc4cc(O)ccc43)[C@@H]1CCC2=O` the Potency was “inactive”.
In the case of `N#CCCCC(C#N)CCC#N` (configuration not stated), the Potency is reported as “inactive”.
For `Nc1nc(N)c(-c2ccccc2)s1`, the Potency was “inactive”.
In the case of `CC(C)Nc1nc(N)nc(Cl)n1`, the Potency is reported as “inactive”.
With `CC(=O)OCCc1ccccc1` the Potency was “inactive”.
For `CCOC(=O)c1ccc(N(C)C)cc1`, the Potency was “inactive”.
For `COC(=O)c1cc(S(N)(=O)=O)ccc1OC`, the Potency was “inactive”.
For `COc1cccc(OC)c1`, the Potency was “inactive”.
In the case of `CO[Si](CCCCl)(OC)OC`, the Potency is reported as “inactive”.
In the case of `CCC1(C)C(=O)N(Cl)C(=O)N1Cl` (configuration not stated), the Potency is reported as “inactive”.
For `CC1=C2[C@H](/C=C(\C)C(=O)O)CC[C@@H](C)[C@H]2CC1`, the Potency was “inactive”.
For `CCO`, the Potency was “inactive”.
For `CCCO`, the Potency was “inactive”.
In the case of `CC(C)CCOC(=O)CC(C)C`, the Potency is reported as “inactive”.
With `CCCCC(CC)COP(=O)(O)O` (configuration not stated) the Potency was “inactive”.
`CCc1cc(Cc2cc(CC)c(N)c(CC)c2)cc(CC)c1N` was tested, and the Potency was “inactive”.
With `CC1(C)C(=O)C(C)(C)C1=O` the Potency was “inactive”.
For `COc1ccc2[nH]c(S(=O)Cc3ncc(C)c(OC)c3C)nc2n1` (configuration not stated), the Potency was “inactive”.
`O=C1OC(=O)c2ccccc21` was tested, and the Potency was “inactive”.
For `CCc1nccnc1C`, the Potency was “inactive”.
With `CC(C)=CCCC(C)CCOC(=O)C(C)C` (configuration not stated) the Potency was “inactive”.

These molecules were tested against Acetylcholinesterase (Homo sapiens) (UniProt P22303) (assay: Acetylcholinesterase (AChE) small molecule antagonists: enzyme-based qHTS assay (AID 1347397; further: nearly all actives have a fitted effect of over 55% in size)). Settings: Potency: AChE enzyme activity inhibition; outcome: AChE enzyme activity inhibition; series mostly up to 115 µM.
Procedure, shortened: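 Recombinant human AChE (50 mU/mL) preincubated with compound 30 min at room temperature; acetylthiocholine plus DTNB then added, and thiocholine formation read colorimetrically after 10 min at room temperature. DMSO served as vehicle control.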
For `CCC(Cl)C(Cl)C(Cl)CC(Cl)C(Cl)C(C)Cl` (configuration not stated), the Potency was “inactive”.
In the case of `Nc1nc(CC(=O)O)cs1`, the Potency is reported as “inactive”.
In the case of `COc1ccc2cccc(CCNC(C)=O)c2c1`, the Potency is reported as “inactive”.
In the case of `Cc1cccc(Cl)c1`, the Potency is reported as “inactive”.
With `CC(=O)C(C)=O` the Potency was “inactive”.
For `O=C(/N=N/C(=O)OCc1ccccc1)OCc1ccccc1`, the Potency was “inactive”.
For `CCCCCCCCCCCCCCCCOS(=O)(=O)O`, the Potency was “inactive”.
In the case of `CC1OCCC1=O` (configuration not stated), the Potency is reported as “inactive”.
In the case of `OCCc1ccncc1`, the Potency is reported as “inactive”.
For `O=C1CCCc2c1cc1ccc3cccc4ccc2c1c34`, the Potency was “inactive”.
With `CCNc1nc(NC(C)CC)nc(OC)n1` (configuration not stated) the Potency was “inactive”.
With `Clc1ccc2n[nH]nc2c1` the Potency was “inactive”.
For `CC(C)=CCNc1ncnc2c1ncn2[C@@H]1O[C@H](CO)[C@@H](O)[C@H]1O`, the Potency was “inactive”.
In the case of `CC(=O)c1cnccn1`, the Potency is reported as “inactive”.
`Cc1ccc(C(N)=O)cc1N` was tested, and the Potency was “inactive”.
In the case of `NCC(=O)O`, the activity change, negative = inhibition is reported as 0.147% [at 23.6 µM] (inactive).
In the case of `CC(C)(COC(=O)c1ccccc1)COC(=O)c1ccccc1`, the Potency is reported as “inactive”.
`COc1cc(Cl)ccc1Oc1ccc(Cl)cc1Cl` was tested, and the Potency was “inactive”.
`C[C@]12CC[C@H]3C(=CCc4cc(O)ccc43)[C@@H]1CCC2=O` was tested, and the Potency was “inactive”.
In the case of `N#CCCCC(C#N)CCC#N` (configuration not stated), the Potency is reported as “inactive”.
With `Nc1nc(N)c(-c2ccccc2)s1` the Potency was “inactive”.
For `CC(C)Nc1nc(N)nc(Cl)n1`, the Potency was “inactive”.
For `CC(=O)OCCc1ccccc1`, the Potency was “inactive”.
With `CCOC(=O)c1ccc(N(C)C)cc1` the Potency was “inactive”.
With `COC(=O)c1cc(S(N)(=O)=O)ccc1OC` the Potency was “inactive”.
`COc1cccc(OC)c1` was tested, and the Potency was “inactive”.
For `CO[Si](CCCCl)(OC)OC`, the Potency was “inactive”.
`CCC1(C)C(=O)N(Cl)C(=O)N1Cl` (configuration not stated) was tested, and the Potency was “inactive”.
For `CC1=C2[C@H](/C=C(\C)C(=O)O)CC[C@@H](C)[C@H]2CC1`, the Potency was “inactive”.
For `CCO`, the Potency was “inactive”.
`CCCO` was tested, and the Potency was “inactive”.
`CC(C)CCOC(=O)CC(C)C` was tested, and the Potency was “inactive”.
For `CCCCC(CC)COP(=O)(O)O` (configuration not stated), the Potency was “inactive”.
`CCc1cc(Cc2cc(CC)c(N)c(CC)c2)cc(CC)c1N` was tested, and the Potency was “inactive”.
For `CC1(C)C(=O)C(C)(C)C1=O`, the Potency was “inactive”.
For `COc1ccc2[nH]c(S(=O)Cc3ncc(C)c(OC)c3C)nc2n1` (configuration not stated), the Potency was “inactive”.
With `O=C1OC(=O)c2ccccc21` the Potency was “inactive”.
In the case of `CCc1nccnc1C`, the Potency is reported as “inactive”.
For `CC(C)=CCCC(C)CCOC(=O)C(C)C` (configuration not stated), the Potency was “inactive”.

The molecules below were run against Acetylcholinesterase (Homo sapiens) (UniProt P22303) (assay: Acetylcholinesterase (AChE) small molecule antagonists: fluorescence cell-based qHTS assay (AID 1347398; further: nearly all actives have a fitted effect of over 50% in size)). Settings: SH-SY5Y cells; Potency: AChE activity; outcome: AChE activity; series mostly up to 115 µM.
Procedure, shortened: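 SH-SY5Y cells (2000/well), attached overnight, incubated with compound 30 min at 37 C. Acetylthiocholine plus Thiolite Green then added for 40 min at room temperature. Thiocholine fluorescence (Ex/Em 490/520 nm) reports cellular AChE activity.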
In the case of `CCC(Cl)C(Cl)C(Cl)CC(Cl)C(Cl)C(C)Cl` (configuration not stated), the Potency is reported as “inactive”.
For `Nc1nc(CC(=O)O)cs1`, the Potency was “inactive”.
In the case of `COc1ccc2cccc(CCNC(C)=O)c2c1`, the Potency is reported as “inactive”.
With `Cc1cccc(Cl)c1` the Potency was “inactive”.
With `CC(=O)C(C)=O` the Potency was “inactive”.
`O=C(/N=N/C(=O)OCc1ccccc1)OCc1ccccc1` was tested, and the Potency was “inactive”.
For `CCCCCCCCCCCCCCCCOS(=O)(=O)O`, the Potency was “inactive”.
In the case of `CC1OCCC1=O` (configuration not stated), the Potency is reported as “inactive”.
With `OCCc1ccncc1` the Potency was “inactive”.
With `O=C1CCCc2c1cc1ccc3cccc4ccc2c1c34` the Potency was “inactive”.
In the case of `CCNc1nc(NC(C)CC)nc(OC)n1` (configuration not stated), the Potency is reported as “inactive”.
`Clc1ccc2n[nH]nc2c1` was tested, and the Potency was “inactive”.
For `CC(C)=CCNc1ncnc2c1ncn2[C@@H]1O[C@H](CO)[C@@H](O)[C@H]1O`, the Potency was “inactive”.
With `CC(=O)c1cnccn1` the Potency was “inactive”.
In the case of `Cc1ccc(C(N)=O)cc1N`, the Potency is reported as “inactive”.
With `NCC(=O)O` the activity change, negative = inhibition was 6.61% [at 23.8 µM] (inactive).
For `CC(C)(COC(=O)c1ccccc1)COC(=O)c1ccccc1`, the Potency was “inactive”.
`COc1cc(Cl)ccc1Oc1ccc(Cl)cc1Cl` was tested, and the Potency was “inactive”.
In the case of `C[C@]12CC[C@H]3C(=CCc4cc(O)ccc43)[C@@H]1CCC2=O`, the Potency is reported as “inactive”.
`N#CCCCC(C#N)CCC#N` (configuration not stated) was tested, and the Potency was “inactive”.
In the case of `Nc1nc(N)c(-c2ccccc2)s1`, the Potency is reported as “inactive”.
With `CC(C)Nc1nc(N)nc(Cl)n1` the Potency was “inactive”.
In the case of `CC(=O)OCCc1ccccc1`, the Potency is reported as “inactive”.
In the case of `CCOC(=O)c1ccc(N(C)C)cc1`, the Potency is reported as “inactive”.
`COC(=O)c1cc(S(N)(=O)=O)ccc1OC` was tested, and the Potency was “inactive”.
`COc1cccc(OC)c1` was tested, and the Potency was “inactive”.
For `CO[Si](CCCCl)(OC)OC`, the Potency was “inactive”.
In the case of `CCC1(C)C(=O)N(Cl)C(=O)N1Cl` (configuration not stated), the Potency is reported as “inactive”.
With `CC1=C2[C@H](/C=C(\C)C(=O)O)CC[C@@H](C)[C@H]2CC1` the Potency was “inactive”.
For `CCO`, the Potency was “inactive”.
In the case of `CCCO`, the Potency is reported as “inactive”.
`CC(C)CCOC(=O)CC(C)C` was tested, and the Potency was “inactive”.
`CCCCC(CC)COP(=O)(O)O` (configuration not stated) was tested, and the Potency was “inactive”.
With `CCc1cc(Cc2cc(CC)c(N)c(CC)c2)cc(CC)c1N` the Potency was “inactive”.
In the case of `CC1(C)C(=O)C(C)(C)C1=O`, the Potency is reported as “inactive”.
For `COc1ccc2[nH]c(S(=O)Cc3ncc(C)c(OC)c3C)nc2n1` (configuration not stated), the Potency was “inactive”.
`O=C1OC(=O)c2ccccc21` was tested, and the Potency was “inactive”.
For `CCc1nccnc1C`, the Potency was “inactive”.
For `CC(C)=CCCC(C)CCOC(=O)C(C)C` (configuration not stated), the Potency was “inactive”.

— PubChem BioAssay (Tox21)
